# Test results reported in PubChem BioAssay AID485353 (National Center for Advancing Translational Sciences (NCATS), 2010).
# The campaign covered roughly 330,000 compounds. About 610 (0.18%) were called active. Inconclusive results (about 2%) are left out. The call rests on the fitted dose curve. What follows is part of a selection rich in actives, with near analogues and random picks from the rest.
# Assay: qHTS of Yeast-based Assay for SARS-CoV PLP; further: nearly all actives have a fitted effect of over 55% in size; on activity, positive = growth rescue: 0% is about no effect
# Conditions: S. cerevisiae expressing SARS-CoV PLpro; Potency: growth rescue; series mostly up to 32.9 µM; activity, positive = growth rescue: at the top concentration
# Potency means the concentration at half of the fitted maximal effect.
SMILES,"activity, positive = growth rescue",Potency
CC(=O)c1ccc(NC(=O)C2CC(=O)Nc3nc4ccccc4n32)cc1 (configuration not stated),0.911% (inactive),–
CC(=O)Nc1cccc2c1[n+]([O-])c(C)c(C)[n+]2[O-],2.81% (inactive),–
CC1CCCCC1NC(=O)/C(C#N)=C/C=C/c1ccccc1[N+](=O)[O-] (configuration not stated),-0.169% (inactive),–
CCN(C(=O)c1ccc(Br)cc1)c1ccccc1,-0.842% (inactive),–
CC1CN(S(=O)(=O)c2ccccc2)C(C)CN1S(=O)(=O)c1ccccc1 (configuration not stated),7.74% (inactive),–
O=c1oc2ccccc2cc1-c1cn(-c2ccccc2)c(=S)[nH]1,-4.67% (inactive),–
O=C(Oc1cccc(N2C(=O)C3C4c5ccccc5C(c5ccccc54)C3C2=O)c1)c1ccco1 (configuration not stated),17.8% (inactive),–
Cc1[nH]n(-c2ccc([N+](=O)[O-])cc2)c(=O)c1C=NCCN1CCN(C(=O)c2ccccc2F)CC1,-15% (inactive),–
COc1ccccc1C(=O)NN1C(=O)C2C3C=CC(O3)C2C1=O (configuration not stated),4.73% (inactive),–
O=C(NN1C(=O)C2C(C1=O)C1C=CC2C12CC2)c1ccccc1Cl (configuration not stated),0.328% (inactive),–
CC(=O)NC(c1cccs1)c1cc(Br)c2cccnc2c1O (configuration not stated),-0.691% (inactive),–
CC[C@]12c3[nH]c4cc(CCC(=O)N(C)C)ccc4c3CCN1C(=O)[C@@H](CC(=O)NCCCN(C)C)C[C@@H]2C(=O)N1CCN(C(=O)c2ccco2)CC1,14.8% (inactive),–
Cc1nn2c(c1-c1ccccc1)N=C(c1ccco1)CC2c1ccccc1 (configuration not stated),-7.14% (inactive),–
Nc1ccc(Nc2cc(O)c3ncccc3c2)cc1,4.05% (inactive),–
O=C(CSc1cccc2cccnc12)N/N=C/c1cccnc1,2.68% (inactive),–
CC(C)(Oc1ccc(Cl)cc1)C(=O)OCC(=O)NCCc1ccc(S(N)(=O)=O)cc1,2.28% (inactive),–
CCc1ccc(-c2nn(-c3ccccc3)cc2CSC(=N)N)cc1,14.6% (inactive),–
CN(CC(=O)NCCN1CCOCC1)S(=O)(=O)c1ccc(F)cc1,3.57% (inactive),–
CCOC(=O)c1c(/N=C/C2C(=O)CC(C)(C)CC2=O)sc(C)c1C,–,3.16 µM (active)
COc1ccc(N(CCC(=O)NCCc2ccccc2)S(=O)(=O)c2ccc(C)cc2C)cc1,-9.76% (inactive),–
COc1ccc(NC(=O)C(=O)NCC(c2ccco2)N2CCc3ccccc3C2)cc1 (configuration not stated),-16.8% (inactive),–
Cc1ccc(OCCC(=O)Nc2ccc(S(=O)(=O)Nc3nccs3)cc2)cc1,0.527% (inactive),–
CCN1C(=O)[C@@H]2[C@@H](c3ccc(-c4ccccc4)cc3)N3CCCC[C@@]3(C(=O)OC)[C@@H]2C1=O,-2.04% (inactive),–
CC1(c2ccc(Cl)cc2Cl)NC(=O)N(CC(=O)Nc2cccnc2Cl)C1=O (configuration not stated),0.863% (inactive),–
O=c1[nH]c2ccc(S(=O)(=O)N3CCCC3)cc2[nH]1,1.84% (inactive),–
Cc1cc(C)c2nc3nc(C)cc(C)c3c(N)c2c1,-3.61% (inactive),–

SMILES,"activity, positive = growth rescue",Potency
O=C(Cn1cnc2c(nnn2-c2ccccc2)c1=O)N1CCC(Cc2ccccc2)CC1,1.22% (inactive),–
COc1ccc(C)cc1NC(=O)CSc1ccc(Cl)cc1,-14.2% (inactive),–
COc1cccc(NC(=O)CN(C)C(C)C(=O)Nc2ccc(C#N)cc2)c1 (configuration not stated),1.84% (inactive),–
O=C(CCc1nnc(CCCCc2ccccc2)o1)NC(c1cccnc1)C(F)(F)F (configuration not stated),0.42% (inactive),–
COc1cc(/C=N/NC(=O)c2ccoc2C)ccc1OCCN1CCCCC1,-3.16% (inactive),–
CCc1nccn1CCC(=O)N1CCCC(N2CCN(c3ccccc3F)CC2)C1 (configuration not stated),5.56% (inactive),–
Cc1cc(C(=O)N/N=C/c2cc([N+](=O)[O-])cc(C)c2O)n[nH]1,–,4.47 µM (active)
CCCC[C@]12Cc3cc(OC)c(OC)cc3C(O1)C1=C(CC3(CCCCC3)OC1=O)O2,5.12% [at 6.58 µM] (inactive),–
CCOc1c(Nc2cccc(Cl)c2)c(=O)c1=O,-0.74% (inactive),–
COC(=O)c1cc(OC)c(OC)cc1NC(=O)CSc1ccc(C)cc1,5.7% (inactive),–
Cc1ccc(NC(=O)COc2ccc(-n3ccnc3)cc2)cc1Cl,-21.9% (inactive),–
CN(CC(=O)Nc1ccc(S(=O)(=O)N2CCCC2)cc1)Cc1ccc(Cl)c(Cl)c1,-24.7% (inactive),–
CCOC(=O)c1c(N)sc2c1CCCC2=O,0.263% (inactive),–
COc1ccc(CNC(=O)c2c[nH]c3c(OC)cc(OC)cc3c2=O)cc1,2.43% (inactive),–
Cc1ccc2occ(/C=N/NC(=O)c3ccccc3C)c(=O)c2c1,-12.5% (inactive),–
O=C(c1ccco1)N1CCN(CC(=O)N(C2CCCCC2)C2CCS(=O)(=O)C2)CC1 (configuration not stated),0.872% (inactive),–
C=CCn1c(SCC(=O)NC)nnc1C12CC3CC(CC(C3)C1)C2,-2.6% (inactive),–
Cc1nc(-c2ccc(Cl)cc2)sc1C(=O)CBr,-22% (inactive),–
C/C(=N\NC(=O)c1cccc([N+](=O)[O-])c1)c1cccnc1,1.13% (inactive),–
COc1ccc2ccccc2c1/C=N/NC(=O)c1cc(C)[nH]n1,-2.51% (inactive),–
CCc1cccc2c3c([nH]c12)C(CC)(CC(=O)O)OCC3 (configuration not stated),–,20 µM (active)
CC(=O)N1N=C(c2ccncc2)OC1(Cc1ccccc1)Cc1ccccc1,0.466% (inactive),–
Cc1ccccc1OCc1nnc(SCC(=O)N2c3ccccc3Sc3ccc(Cl)cc32)o1,-4.39% (inactive),–
CCc1cccc(NC(=O)COC(=O)c2cc(=O)c3ccccc3o2)c1,-5.39% (inactive),–
C=CCNC(=O)/C(=C\c1cccc([N+](=O)[O-])c1)NC(=O)c1ccccc1,-8.39% (inactive),–
COC(=O)CCc1sc(Nc2ccc(Br)cc2)nc1-c1ccc(OC)cc1,-25.4% (inactive),–

SMILES,"activity, positive = growth rescue",Potency
Cn1c(SCC(=O)NC2CCCCC2)nnc1-c1ccc(N)cc1,0.0296% (inactive),–
S=c1[nH]c(-c2cccs2)cn1-c1ccccc1,–,11.2 µM (active)
CC1(C(=O)OCC(=O)Nc2ncc(Cl)cc2Cl)CC1(Cl)Cl (configuration not stated),-3.29% (inactive),–
Cc1cc(C)nc(N/N=C/c2c(CO)cnc(C)c2O)n1,0.145% (inactive),–
CC(C)Cc1nnc(NC(=O)CCC(=O)Nc2ccc3cn[nH]c3c2)s1,-0.296% (inactive),–
CCCCOC(=O)CNc1nnc(SCC(=O)OCC)[nH]c1=O,-2.39% (inactive),–
S=c1[nH]nc(-c2cccs2)n1/N=C/c1cn(-c2ccccc2)nc1-c1ccc(Cl)cc1,1.04% (inactive),–
Cc1nc2ccccc2n1C(=O)N1CCOCC1,20.8% (inactive),–
CN(c1ccc2nc3ccccc3c(=O)n2n1)C1CCCCC1,-12.9% (inactive),–
CC(NC(=S)Nc1ccccc1)C1COc2ccccc2O1 (configuration not stated),–,10 µM (active)
Cc1nc2ccc(C(=O)N/N=C/c3ccc(O)cc3)cc2[nH]1,-3.37% (inactive),–
O=C(CC1CCCCC1)NCc1ccco1,-0.144% (inactive),–
CSc1nc(-c2ccco2)nn1C(=O)c1ccccc1Cl,-2.37% (inactive),–
O=C(OCC1O[C@@H](OC(=O)c2cc(O)c(O)c(O)c2)[C@@H](OC(=O)c2cc(O)c(O)c(O)c2)[C@@H](OC(=O)c2cc(O)c(O)c(O)c2)[C@@H]1OC(=O)c1cc(O)c(O)c(O)c1)c1cc(O)c(O)c(O)c1 (some centres not stated),–,5.62 µM (active)
CCOC(=O)c1sc(/N=C/C2=C(O)CC(C)(C)CC2=O)c(C(=O)OCC)c1C,-0.745% (inactive),–
COc1cc(N2CCCC2)c(OC)cc1/C=C(/C#N)c1cccc(Br)c1,11.2% (inactive),–
CC12CCC(C(=O)N(NC(=O)c3ccccc3O)C1=O)C2(C)C (configuration not stated),–,2.82 µM (active)
CC1CN(C(=S)SCC(=O)c2ccccc2)CC(C)O1 (configuration not stated),–,10 µM (active)
O=C(Cn1cc(/C=N/NC(=O)c2cccc(C(F)(F)F)c2)c2ccccc21)Nc1ccc(F)cc1,1.14% (inactive),–
Cc1nc(-c2ccccc2)sc1C(=O)/C=C/N(C)C,-1.29% (inactive),–
CCC(C)NC(=O)C1CCCN(C(=O)NC2CCCCC2)C1 (configuration not stated),2.48% (inactive),–
CCCCC(=O)N(c1ccc(OC)cc1)C1C=CS(=O)(=O)C1 (configuration not stated),-1.73% (inactive),–
CCOC(=O)C1C(=O)OC2(CCCC2)C1C(=O)OCC (configuration not stated),-2.52% (inactive),–
COc1ccc(CC(=O)N/N=C/c2cc([N+](=O)[O-])cc(Br)c2O)cc1,-3.04% (inactive),–
COc1cc(C(=O)N/C(=C\c2cn(C)c3ccccc23)C(=O)N2CCOCC2)cc(OC)c1OC,-0.452% (inactive),–
O=C(CN1C(=O)NC2(CCCCCCC2)C1=O)NCc1ccc(F)cc1,-2.13% (inactive),–

SMILES,"activity, positive = growth rescue",Potency
O=C(Nc1ccc(C(=O)O)cc1)/C(=C/c1ccc([N+](=O)[O-])cc1)NC(=O)c1ccccc1,0.0593% (inactive),–
COc1cccc(NC(=O)c2ccccc2N(Cc2ccccc2)S(C)(=O)=O)c1,4.18% (inactive),–
O=c1c(Cl)c(NCc2ccc(F)cc2Cl)cnn1C12CC3CC(CC(C3)C1)C2,-19.4% (inactive),–
COc1cccc(CNC(=O)CN(C)S(=O)(=O)c2ccc3c(c2)c(=O)n(C)c(=O)n3C)c1,–,3.55 µM (active)
Cc1[nH]n(-c2ccccc2)c(=O)c1/C=N/NC(=O)c1ccoc1C,–,2.51 µM (active)
CC(C)=C1C2CCC1C1C(=O)N(NC(=O)c3ccco3)C(=O)C21 (configuration not stated),–,2.82 µM (active)
CC(=N\NC(=O)c1cc(Br)ccc1O)/C(=N/O)C(=O)Nc1ccccc1,-5.47% (inactive),–
CCOc1cccc(-c2nnc(SCC(=O)NC3CC3)n2C)c1,-1.58% (inactive),–
CCOC(=O)N1CCN(C(c2cccnc2)c2ccc3cccnc3c2O)CC1 (configuration not stated),–,11.2 µM (active)
Cn1c(=O)n(C)c2cc(CNc3ccc(N4CCOCC4)c(C(=O)O)c3)ccc21,-1.54% (inactive),–
CC1(C)Cc2nc3sc4c(SCC(=O)NC(c5ccccc5)c5ccccc5)ncnc4c3cc2CO1,0.705% (inactive),–
CC1CN(C(=S)Nc2ccccc2F)CC(C)O1 (configuration not stated),0.954% (inactive),–
Nc1nonc1-n1nnc(C(=O)N/N=C\c2ccncc2)c1CN1CCCCC1,1.85% (inactive),–
O=C(CCN1C(=O)C2C3C=CC(C3)C2C1=O)Oc1ccc2ccccc2c1 (configuration not stated),0.162% (inactive),–
Cc1ccc(/C=N/NC(=O)C2=NNC(c3ccccc3)(c3ccccc3)C2)c(O)c1,–,3.55 µM (active)
Cc1cc(OC(=O)c2ccccc2Cl)ccc1N1C(=O)CCC1=O,-1.19% (inactive),–
COc1cccc(C(CC(=O)NCCN2CCOCC2)NS(=O)(=O)c2ccc(C)cc2)c1OC (configuration not stated),2.49% (inactive),–
CCN(CC)c1ccc(/C=N/Nc2nc(C)cc(C)n2)c(O)c1,–,5.01 µM (active)
Cc1ccc(C(=O)COC(=O)CCN2C(=O)C3C4CCC(C4)C3C2=O)cc1C (configuration not stated),-3.46% (inactive),–
CCC(=O)Nc1c(C)n[nH]c1C,–,10 µM (active)
O=C(CSC(=S)N1CCOCC1)c1ccccc1,-10.4% (inactive),–
COc1ccc(NC(=O)C2CCC(CNS(=O)(=O)c3csc(C(N)=O)c3)CC2)cc1OC (configuration not stated),2.32% (inactive),–
Cc1ccc(SCC(=O)c2sc(-c3ccccc3)nc2C)cc1,–,3.55 µM (active)
O=C(NCCCn1ccnc1)C(=O)NCC1OCCN1S(=O)(=O)c1cc(F)ccc1F (configuration not stated),0.943% (inactive),–
